Assay results: PubChem BioAssay AID588456 (National Center for Advancing Translational Sciences (NCATS), 2011)
Out of some 390,000 compounds screened, about 55 (0.01%) were called active. Calls follow the shape of the dose curve; as a rule, active = well fitted inhibition curve with a large enough effect; inconclusive = small, poorly fitted or top-dose-only effect; inactive = no such curve, though single readings can be large or run the other way. These entries were drawn from the full list.

biological target: Thioredoxin reductase 1, cytoplasmic (Rattus norvegicus) (UniProt O89049); assay: qHTS Assay for Substrates of Mammalian Selenoprotein Thioredoxin Reductase 1 (TrxR1): qHTS; details: purified TrxR1 substrate turnover, NADPH consumption readout; series mostly up to 114 µM; also: nearly all actives have a fitted effect of over 50% in size
From the text: The selenoprotein thioredoxin reductase (TrxR; EC 1.8.1.9) is a FAD containing homodimeric pyridine nucleotide-disulfide oxidoreductase with many cellular roles. Together with NADPH and its prime substrate thioredoxin (Trx), the enzyme forms the core of the Trx system. The mammalian Trx system exerts a wide spectrum of functions including redox regulation, antioxidant defense, regulation of transcription factors as well as support of cell growth and replication. Many of these functions involve the reduction of Trx, which may subsequently reduce a number of different substrates including ribonucleotide reductase, peroxiredoxins or NFkB. Mammalian TrxR itself also has a broad substrate specificity, reducing both protein and non-protein substrates, including low molecular weight compounds such as dehydroascorbate, lipoic acid, ubiquinone, and juglone. In addition, several drugs in clinical use for anticancer treatment are indeed known to target TrxR1.
This BioAssay is a validation of an NADPH fluorescence-based, dual-purpose qHTS rTrxR1 assay designed to find potential inhibitors and substrates of rTrxR1. For this particular BioAssay, actives are potential substrate. See related BioAssay for inhibition data deposition.
NIH Molecular Libraries Probe Production Network [MLPCN]
NIH Chemical Genomics Center [NCGC]
Assay Provider: Elias Arner, Karolinska Institute
Assay protocol: 2 uL of reagents (buffer in column 4 as negative control and 90 nM rTrxR1 in columns 1-3 and 5-48) were dispensed into Greiner black solid-bottom 1,536-well assay plates, followed by 1 uL of NADPH (400 uM final concentration) to each well. The plates were centrifuged at 1000 rpm for 15 seconds and subsequently incubated for 5 min at room temperature (~22 deg C) to allow for rTrxR1 reduction. Compounds (23 nL) were then transferred via Kalypsys pin tool equipped with 1536-pin array (10 nL slotted pins, V&P Scientific, San Diego, CA). In addition, a duplicate 2-fold serial dilution of the control compounds auranofin, a known gold-based TrxR1 inhibitor, and juglone (5-hydroxy-1,4-naphthoquinone), a natural TrxR1 substrate, were pin-transferred to columns 2 and 3, respectively. After incubation for 15 min at room temperature (~22 deg C), 1 uL of selenite (400 uM final concentration) were dispensed to each well. The plate was immediately transferred to a ViewLux high-throughput CCD imager (PerkinElmer), wherein kinetic measurements of NADPH fluorescence (Ex 340 nm, Em 450 nm) were acquired (8 minute kinetic read, see Table 1). Read 1 was utilized to assess the capacity of a compound to serve as an rTrxR1 substrate, i.e. a decrease in NADPH fluorescence compared to the no-compound background is an indication of a substrate behavior for that particular compound. For inhibitory activity of a compound, delta values, computed as the difference in fluorescence intensity between the first and last reads of an 8-minute time kinetic window, were used. All reagents were diluted in an assay buffer consisting of 50 mM Tris-HCl, pH 7.5, 2 mM EDTA, and 0.01% Tween-20.
Throughout the screen, reagent bottle and all liquid lines were made light-tight to minimize reagent degradation. All screening operations were performed on a fully integrated robotic system (Kalypsys, San Diego, CA) containing one RX-130 and two RX-90 anthropomorphic robotic arms (Staubli, Duncan, SC). Library plates were screened starting from the lowest and proceeding to the highest concentration, and a 'double-pinning' step of the highest concentration was required to access higher concentrations of compounds. Vehicle-only plates, with DMSO being pin-transferred to the columns 5-48, were inserted uniformly at the beginning and the end of each library in order to monitor and record any shifts in the background, which can be affected by reagent dispensers or loss in enzyme activity over time. […]
% is scaled to controls: 0 for no effect and ±100 for the full control effect.

Sequence of Thioredoxin reductase 1, cytoplasmic (Rattus norvegicus) (O89049 whole entry, looked up): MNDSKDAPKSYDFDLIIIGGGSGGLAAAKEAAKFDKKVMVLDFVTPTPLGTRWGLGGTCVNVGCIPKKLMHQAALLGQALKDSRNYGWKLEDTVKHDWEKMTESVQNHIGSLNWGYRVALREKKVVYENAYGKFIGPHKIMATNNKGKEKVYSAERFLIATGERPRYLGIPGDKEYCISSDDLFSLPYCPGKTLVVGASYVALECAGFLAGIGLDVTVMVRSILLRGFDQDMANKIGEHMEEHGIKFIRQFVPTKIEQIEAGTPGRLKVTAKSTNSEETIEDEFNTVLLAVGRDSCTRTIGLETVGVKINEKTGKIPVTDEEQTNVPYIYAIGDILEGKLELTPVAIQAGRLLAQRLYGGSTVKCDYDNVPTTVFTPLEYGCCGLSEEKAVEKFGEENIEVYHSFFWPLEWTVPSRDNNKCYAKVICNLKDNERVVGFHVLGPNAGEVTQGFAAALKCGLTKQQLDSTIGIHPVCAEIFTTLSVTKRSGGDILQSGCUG

Activity change, negative = substrate turnover, inactive:
O=[N+]([O-])c1ccc(S(=O)(=O)N2CCN(c3nc(-c4ccccc4)nc4ccccc34)CC2)cc1
Cc1cccc(-n2ccnc2SCC(=O)Nc2cc(C(F)(F)F)ccc2Cl)c1
CN1CCN(/[N+]([O-])=N/Oc2ccc([N+](=O)[O-])cc2[N+](=O)[O-])CC1
COc1cc2nc(N3CCCN(C)CC3)nc(NC(C)C)c2cc1OC
CN(N=O)c1ccc(C=C2c3ccccc3-c3ccccc32)cc1
COc1ccc(-c2nc(=N)sn2-c2ccccc2)cc1
CN(C)c1ccc(/C=C/c2c3ccccc3nc3ccccc23)cc1
CN(C)c1cc2c(Nc3ccc4c(cnn4Cc4ccccc4)c3)ncnc2cn1
CC(C)(C)n1ncc2c(=O)n(Cc3ccc(C(=O)c4ccccc4)cc3)cnc21
CC(C)(C)OC(=O)N(Cc1ccco1)S(=O)(=O)c1ccccc1Br
CC(=O)c1ccc[n+](C(C)CCC(C)[n+]2cccc(C(C)=O)c2)c1 (stereo not drawn) 4.01% [at 0.0914 µM]
CCOc1ccc(CCNC(=O)c2csc3c2CCCCC3)cc1
CN(C(=N)N)c1ccc(/C=C2\C=Cc3ccccc32)cc1
Cc1cccc(-n2ncc(C(=O)N3CCc4ccccc4C3)c2C2CCN(C(=O)OC(C)(C)C)CC2)c1
Cc1cccc(NC(=O)CSc2nc3c(oc4ccccc43)c(=O)n2-c2ccc(F)cc2)c1
COc1cc(CNCCSc2nnnn2C)ccc1OCc1c(F)cccc1Cl 7.47% [at 11.4 µM]
CC1(C)Cc2ccccc2-c2c[nH]c(=O)n21
O=C(c1ccc2c(=O)n(Cc3ccco3)c(=S)[nH]c2c1)N1CCCC1
N#Cc1ccc[n+](CC(=O)c2ccc(F)cc2)c1
Nc1ncnc2nnsc12 7.52% [at 0.0914 µM]
Oc1ccc(Br)cc1C1C=C(c2ccc3c(c2)OCO3)NC(c2ccc(Cl)cc2)N1 (stereo not drawn) 6.51% [at 0.0914 µM]
COc1cc(CN(CC2CCCO2)C(=O)c2ccccc2F)cc(OC)c1OC (stereo not drawn)
ClC/C=C/C[n+]1ccccc1Cl
CCOC(=O)c1c(C)oc2ccc(N(C(=O)c3ccncc3)S(=O)(=O)c3ccc(CC)cc3)cc12
CCCCC(CCCC)c1ccc(C=Nc2ccc(/C=C/c3ccnc4ccccc34)cc2)cc1
COc1cc(OC)c(/C=C/c2ccnc3ccccc23)c(OC)c1
CCOC(=O)c1cccc(NC(=O)c2cc(S(=O)(=O)N3CCCC(C)C3)cn2C)c1 (stereo not drawn)
O=C(Nc1ccccc1)c1ccccc1OCc1ccccc1
